Results on 10 compounds are retold here after PMC5540273 (PLoS ONE, 2017).

Common to all, as to settings: concentration: 1 μM, replicates: in singlicate; n = 1
The subject of test [1] is STK36.
The subject of test [2] is STK39.
The test system of test [3] is SYK.
The test system of test [4] is SgK110.
Test [5] has as its system T1, TAK1.
T1 construct: gene MAP3K7

The subject of test [6] is TAOK1.
Test [7] concerns TAOK2.
The test system of test [8] is TAOK3.
Test [9] relates to TBK1.
The subject of test [10] is TEC.
Test [11] concerns TESK1.
Test [12] relates to TGFBR1.
Test [13] has as its system TGFBR2.
Test [14] deals with TIE1.
The test system of test [15] is T2, TIE2.
T2 construct: gene TEK

The subject of test [16] is TLK1.
Test [17] has as its system TLK2.
For test [18], the system named is TNIK.
Test [19] has as its system TNK1.
The subject of test [20] is TNK2.
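Note: KINOMEscan kinase panel screen.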

With `CC(C)NCC(Cc1ccccc1)NC(=O)c1cc(Br)c(-c2ccnc3[nH]ccc23)s1.Cl.Cl` (centres unmarked) [GSK1383281], the “%Inh” value in test [1] is 0%; in test [2] it was 0%; in test [3], 0%; in test [4], 73%; in test [5], 0%; in test [6], 41%. Also, the “%Inh” value stood at 0% in [7]; 0% in [8]; 20% in [9]; 0% in test [10]; 47% in test [11]; 1% in test [12]. Besides, the “%Inh” value is listed as 0% in test [13]; 69% in test [14]; 0% in test [15]; 8% in test [16]; 13% in test [17]; 5% in test [18]. Also, the “%Inh” value in [19] and in test [20] was 0% in each case.

Take `O=C(Nc1n[nH]c2nc(-c3cccc(O)c3)ccc12)C1CC1` [SB-711805]: the “%Inh” value is listed as 14% in test [1]; 4% in test [2]; 40% in [3]; 0% in [4]; 15% in test [5]; 88% in [6]. Besides, the “%Inh” value is listed as 12% in test [7]; 34% in test [8]; 23% in [9]; 0% in [10]; 0% in [11]; 4% in test [12]. Also, the “%Inh” value in [13] is given as 87%; in test [14] it was 0%; in [15] it was 21%; in [16] it was 9%; in test [17], 100%; in test [18], 65%. Also, the “%Inh” value in test [19] was determined as 4%; in test [20] it was 0%.

For the compound `O=C(O)C(F)(F)F.O=c1[nH]ccc2nc(N[C@@H]3CCNC3)nc(Nc3cc(Cl)cc(Cl)c3)c12` [GSK2188764], the “%Inh” value in [1] is on record as 17%; in test [2], 75%; in [3], 84%; in test [4] it was 3%; in test [5], 99.1%; in [6], 34%. The “%Inh” value in test [7] came out at 3%; in test [8] it was 18%; in test [9], 54%; in test [10] it was 0%; in [11], 8%; in test [12] it was 25%. Further, the “%Inh” value in test [13] came out at 0%; in test [14], 0%; in test [15] it was 0%; in test [16], 62%; in test [17], 73%; in test [18], 96.5%. Also, the “%Inh” value in test [19] is recorded as 41%; in [20] it was 4%.

With `O=C(Nc1n[nH]c2cc(-c3cccs3)ccc12)C1CC1` [SB-731284], the “%Inh” value was found to be 0% in test [1]; 0% in [2]; 0% in test [3]; 0% in test [4]; 23% in test [5]; 61% in [6]. In addition, the “%Inh” value is listed as 0% in [7]; 34% in test [8]; 47% in test [9]; 0% in test [10]; 0% in test [11]; 0% in test [12]. The “%Inh” value is listed as 0% in [13]; 0% in [14]; 7% in [15]; 0% in test [16]; 0% in test [17]; 56% in test [18]. Further, the “%Inh” value in [19] and in test [20] was 0% throughout.

On to `O=C(O)C(F)(F)F.O=c1[nH]ccc2nc(N[C@@H]3CCNC3)nc(Nc3ccc4c(c3)S(=O)(=O)CC4)c12` [GSK2181306], for which the “%Inh” value came out at 20% in test [1]; 84% in [2]; 87% in test [3]; 10% in test [4]; 99.3% in test [5]; 90.3% in test [6]. For the same compound, the “%Inh” value is 60% in [7]; 94.9% in [8]; 68% in [9]; 0% in test [10]; 0% in test [11]; 0% in test [12]. Moreover, the “%Inh” value in [13] was 0%; in test [14], 0%; in test [15] it was 0%; in test [16], 94.6%; in test [17], 98.5%; in test [18], 98%. For the same compound, the “%Inh” value was determined as 31% in test [19] and 3% in test [20].

Turning to `CN1CCN(Cc2ccc(NC(=O)Nc3ccc(N(C)c4ccnc(Nc5ccc(CS(C)(=O)=O)cc5)n4)cc3)cc2)CC1.Cl` [GW827654], the “%Inh” value in test [1] is recorded as 49%; in [2], 36%; in test [3], 84%; in [4], 0%; in [5] it was 89%; in [6] it was 13%. Besides, the “%Inh” value in test [7] is listed as 0%; in test [8], 0%; in test [9], 30%; in [10], 9%; in [11] it was 0%; in test [12] it was 25%. For the same compound, the “%Inh” value in test [13] is reported as 81%; in [14], 96.9%; in test [15], 80%; in [16], 25%; in [17], 0%; in test [18], 90.9%. In addition, the “%Inh” value in test [19] was 20%; in test [20] it was 97.7%.

Turning to `Cn1cc(-c2cnc(N)c3c(-c4ccc5c(c4)CCN5C(=O)Cc4ccccc4)csc23)cn1` [GSK2593074], the “%Inh” value in test [1] is 0%; in test [2], 0%; in test [3], 16%; in [4], 8%; in test [5], 33%; in [6] it was 0%. Also, the “%Inh” value was 0% in [7]; 0% in [8]; 23% in [9]; 14% in [10]; 53% in test [11]; 6% in [12]. For the same compound, the “%Inh” value in test [13] is listed as 4%; in [14], 84%; in test [15], 84%; in test [16], 31%; in test [17], 5%; in test [18], 8%. Besides, the “%Inh” value in test [19] came to 19%; in test [20], 62%.

Take `CN(c1ccc(F)c(NC(=O)c2cccc(OC(C)(C)C#N)c2Cl)c1)c1ccc2nc(NC(=O)C3CC3)sc2n1`: the “%Inh” value in [1] is reported as 3%; in test [2], 12%; in test [3], 0%; in test [4], 0%; in test [5], 19%; in test [6], 49%. Further, the “%Inh” value is given as 0% in [7]; 0% in test [8]; 7% in test [9]; 6% in [10]; 6% in test [11]; 3% in test [12]. Moreover, the “%Inh” value in test [13] is given as 0%; in test [14], 67%; in test [15] it was 0%; in test [16], 2%; in test [17], 0%; in test [18] it was 95.6%. Also, the entries for the “%Inh” value in test [19] and in test [20] were 42% and 0%, respectively.

For the compound `CNc1nccc(-c2ccc3c(N)n[nH]c3c2)n1` [GSK2206003], the “%Inh” value in test [1] came to 0%; in [2], 0%; in test [3], 23%; in [4], 0%; in test [5] it was 37%; in test [6] it was 64%. The “%Inh” value in test [7] worked out at 0%; in [8], 0%; in [9] it was 22%; in [10], 5%; in test [11] it was 31%; in test [12] it was 25%. In addition, the “%Inh” value turned out to be 9% in test [13]; 15% in test [14]; 0% in test [15]; 8% in [16]; 1% in test [17]; 50% in test [18]. Besides, the “%Inh” value in test [19] came to 0%; in test [20], 17%.

For the compound `COc1cccc2c(-c3ccncc3)c(-c3ccc(F)cc3)nn12` [GW468513], the “%Inh” value was 54% in test [1]; 14% in [2]; 0% in [3]; 0% in test [4]; 0% in test [5]; 0% in test [6]. In addition, the “%Inh” value in test [7] is recorded as 0%; in [8], 0%; in test [9] it was 2%; in [10], 4%; in test [11], 0%; in test [12], 65%. For the same compound, the “%Inh” value in test [13] stood at 47%; in test [14], 33%; in test [15], 0%; in test [16], 0%; in [17], 0%; in [18] it was 69%. For the same compound, the figures for the “%Inh” value in test [19] and in [20] were 0% and 14%, respectively.
